# Screening data deposited in PubChem by National Center for Advancing Translational Sciences (NCATS).
# A selection: hits, their analogues and other compounds. The true share with any hit is near 2.2%.
# LDHA block = LDHA (human) enzyme inhibition. P00338. purified LDHA, NADH/diaphorase-resazurin fluorescence; hits give low values. activity change, % (values are at about 110 or 230 µM). 0.15% of 480,000 active. AID 1347041; in the data active means activity change below about -30%; inconclusive means mostly about -25% to -30%;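 further: plate controls were DMSO wells for no effect and wells without enzyme for full effect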
#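 Resorufin fluorescence (ex540/em590), read at 0 and 20 min after diaphorase/resazurin addition, reports the NADH left after a 5 min room-temperature reaction of 2 nM human LDH5 with 0.06 mM NADH and 0.2 mM pyruvate.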
# S2 tox = viability counter-screen for ATXN expression inhibitors; S2 cells (HEK-293 line with an ATXN2-luciferase reporter) viability, CellTiter-Fluor protease fluorescence, 24 h; Potency, µM (series often up to 56.7 µM), actives largely listed as cytotoxic; 0.49% of 400,000 active; further: potency means the concentration at half of the fitted maximal effect; nearly all actives have a fitted effect of over 40% in size
# HepG2 viability = counter-screen for TGF-b inhibitors: cytotoxicity in HepG2 cells | HepG2 CAGA-GFP viability, ATP luminescence, 18 h | 0.76% of 410,000 active | AID 588856 | Potency, µM (titrated, usually from 46.1 µM), without a hit: at the highest dose activity change, negative = cytotoxicity, hits mostly cytotoxic; further: potency means the concentration at half of the fitted maximal effect
#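 CellTiter-Glo luminescence gave cytotoxicity after 18 hours at 37 degrees C. The cells were HepG2 CAGA-GFP in 1% FBS DMEM, stimulated with 500 pg/mL TGF-beta after compound addition. %Activity was normalised to no-cell wells (complete cell-killing) and DMSO (no toxicity), and curves were fitted and classified.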
# IDH1 R132H inh = blocks human mutant IDH1 R132H enzyme | Potency, µM (doses to about 76.6 µM), for the others: at the highest dose activity change, negative = inhibition, hits mostly inhibitors | 0.093% of 390,000 active | IDH1-R132H enzyme, NADPH consumption, diaphorase/resazurin fluorescence | O75874; further: potency means the concentration at half of the fitted maximal effect; on the % scale 0 is the no-effect control and ±100 the full control effect; nearly all actives have a fitted effect of over 65% in size
# Target sequence (O75874 whole entry R132H, stated change not applied): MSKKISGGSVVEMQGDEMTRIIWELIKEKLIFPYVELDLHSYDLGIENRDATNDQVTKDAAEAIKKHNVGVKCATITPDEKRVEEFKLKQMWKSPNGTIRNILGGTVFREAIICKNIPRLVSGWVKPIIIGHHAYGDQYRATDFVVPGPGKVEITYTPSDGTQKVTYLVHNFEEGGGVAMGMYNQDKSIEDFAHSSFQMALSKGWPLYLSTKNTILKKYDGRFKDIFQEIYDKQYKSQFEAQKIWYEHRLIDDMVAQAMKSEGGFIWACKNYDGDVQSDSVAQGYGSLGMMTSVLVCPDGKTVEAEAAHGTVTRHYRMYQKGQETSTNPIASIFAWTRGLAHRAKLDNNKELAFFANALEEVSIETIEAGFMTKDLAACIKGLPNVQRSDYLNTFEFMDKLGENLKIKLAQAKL
#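 IDH1-R132H (0.5 ug/mL dispensed) in pH 7.5 Tris buffer was preincubated 30 min with compound, then given a substrate mix of 0.016 mM NADPH and 2 mM alpha-KG for 80 min at room temperature; remaining NADPH was read by diaphorase/resazurin fluorescence.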
# TGFb inhibitor = TGF-b pathway inhibition; HepG2 CAGA-GFP TGF-b/SMAD3 reporter, GFP fluorescence, 18 h; TGF-beta stimulated, 500 pg/mL final; Potency, µM (doses to about 46.1 µM), for the others: at the top dose activity, negative = inhibition, actives largely listed as inhibitors; AID 588855; 1.2% of 410,000 active; further: potency means the concentration at half of the fitted maximal effect; on the % scale 0 is the no-effect control and ±100 the full control effect; nearly all actives have a fitted effect of over 65% in size
#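 First, reporter cells (HEPG2 CAGA-GFP) rested 2 h at 37 degrees C. Next, compounds were pinned in and TGF-beta added to 500 pg/mL final. After 18 h, GFP was imaged per cell and summed per well.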
# ATXN2 expr inh = ATXN2 expression inhibition; HEK-293 ATXN2-luciferase reporter, luminescence, 24 h; Potency, µM (series often up to 57 µM), for inactives: at the top dose activity change, negative = inhibition, actives largely listed as inhibitors; 0.72% of 360,000 active; AID 1745845; further: potency means the concentration at half of the fitted maximal effect; on the % scale 0 is the no-effect control and ±100 the full control effect; nearly all actives have a fitted effect of over 55% in size
#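 qHTS (up to 57 uM final) was run with 24 h compound exposure of reporter cells at 37 °C. Each well was multiplexed: SteadyGlo luminescence measured ATXN2-luciferase expression after a fluorogenic Gly-Phe-AFC viability readout (25 uM final).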
# Numbers without * were called inactive; i = inactive; ? = inconclusive; / = not tested or not shown. Unless noted, the call rests on the fitted dose curve; in most records, active means well fitted curve in the direction sought with a large enough effect; inconclusive means small, poorly fitted or top-dose-only effect, or another doubt; inactive means no such curve, though single readings can be large; an effect the other way counts as inactive or inconclusive.
SMILES,LDHA block,S2 tox,HepG2 viability,IDH1 R132H inh,TGFb inhibitor,ATXN2 expr inh
CCOC(=O)N1CCc2c(sc(NCc3sccc3C)c2C(=O)Nc2ccc(OC)cc2OC)C1,8,i,-2%,/,-30%,14µM*
CCc1nccn1S(=O)(=O)c1ccc(OC)c(OC)c1,-6,i,-33%,-11%,-3%,0%
CC(=O)N1CCCc2cc(S(=O)(=O)CCC(=O)Nc3cccc(C)c3C)ccc21,-1,i,0%,0%,2%,2%
CCCCc1ccc(NC(=S)NCCc2ccc(F)cc2)cc1,5,i,-105%,-7%,16µM*,-9%
CN(C)c1ccc(-c2[nH][nH]c(=O)c2NC(=O)c2ccc3ccccc3n2)cc1,15,?,-77%,/,?,?
O=C(Cn1cc(C(=O)c2ccco2)c2ccccc21)Nc1ccccc1F,-7,i,-11%,17%,10%,-15%
CCn1c2ccccc2c2cc(/C=N/n3cn[nH]c3=S)ccc21,-12,i,-50%,1%,?,?
COc1ccc(-c2nc3scc(CCNC(=O)c4cccc(Br)c4)n3n2)cc1,2,18µM*,-21%,-1%,?,?
CCCCCCCCCC[n+]1ccc(/C=C/c2c[nH]c3ccccc23)cc1,/,/,16µM*,/,260%,/
O=C(N/N=C/c1cc(O)ccc1Br)c1cccnc1,-3,?,-49%,-3%,-27%,2.8µM*
O=C(O)COc1ccccc1-c1ccccc1,-2,i,0%,0%,0%,21%
O=C(c1cccs1)N1C[C@@H](O)[C@H](n2cc(C3CC3)nn2)C[C@@H]1c1ccc(Cl)cc1,-2,i,-26%,4%,-12%,7%
O=C(C1CCCN(S(=O)(=O)c2cccc3nsnc23)C1)N1CCN(c2ccccc2F)CC1 (configuration not stated),-4,i,-17%,-7%,?,-9%
CN(/N=C/c1ccc(O)cc1O)c1ncc(C(F)(F)F)cc1Cl,4,?,13µM*,-6%,?,-28%
O=C1C=C(c2ccc(Cl)cc2)OC2(CCCC2)O1,-2,i,10%,12%,0%,4%
CCc1ccc(C(=O)Nc2cc(CN3CCN(C)CC3)cc(C(F)(F)F)c2)cc1C#Cc1cnc2ccnn2c1,/,/,/,/,/,24µM*
CN(C)CCCNC(=O)c1ccc(-c2nc(-c3ccc(Cl)cc3)cs2)cc1,1,20µM*,16µM*,2%,?,?
CCOc1ccc(-c2nnc(NC(=O)CCCOc3cccc(C)c3)o2)cc1,-4,?,-23%,-2%,0%,-6%
COc1ccc(CN2CCN(Cc3ccc4ccccc4c3)CC2)cc1OC,-34*,i,-34%,7%,-25%,-29%
c1ccc(Nc2nc3ccccc3o2)cc1,2,i,-2%,7%,-6%,45%
N#Cc1c(-c2ccc(F)cc2)cc(-c2ccccc2)nc1SCC(=O)NCC(=O)O,-80*,i,-3%,8%,3%,/
Cc1ccc(OCC(=O)N2N=C(C(F)(F)F)CC2(O)C(C)(C)C)cc1C (configuration not stated),8,?,-106%,0%,?,?
COc1cccc(C2=C(C(C)=O)Sc3nnc(C)n3N2C(C)=O)c1,-5,/,/,/,/,/
COc1ccc(S[C@@H](CCN2CC[C@H](NC(=O)OCc3ccccc3)CCC2=O)c2ccccc2)cc1,7,?,-39%,11%,13µM*,-32%
NCCCn1c(C(=O)c2ccc(Cl)cc2)c2ccc([N+](=O)[O-])cc2[n+]1[O-],3,?,-32%,-2%,10µM*,?
SMILES,LDHA block,S2 tox,HepG2 viability,IDH1 R132H inh,TGFb inhibitor,ATXN2 expr inh
CCOc1ccc(Nc2c(S(=O)(=O)c3ccccc3)cnc3ccc(CC)cc23)cc1,3,?,-27%,8%,11µM*,?
COc1ccccc1/C(C#N)=C\c1ccccc1Cl,8,/,/,/,/,/
COc1ccc(C(=O)N2CCCC(CO)(Cc3ccccc3C)C2)o1 (configuration not stated),0,i,10%,6%,-11%,3%
COc1cc2c(NC3CCN(C)CC3)nc(N3CCCN(C)CC3)nc2cc1OCCCN1CCCC1,5,/,-2%,/,-20%,/
CC(C)(C)c1ccc(-c2nc(-c3ccc(Br)o3)no2)cc1,-31*,/,/,/,/,/
CCOc1ccc(Br)cc1S(=O)(=O)Nc1ccc(C(=O)OCC(=O)N(C)c2ccccc2)cc1,-10,i,3%,2%,2%,-1%
O=C1C(=O)c2ccc(-c3ccccc3)cc2-c2ccccc21,46,5.6µM*,2.5µM*,7%,?,?
COc1ccc(S(=O)(=O)N(CC(=O)NCc2ccccc2)c2ccc(C)cc2)cc1OC,2,/,-99%,30%,?,?
Cc1nn(C(C)C)c(C)c1NC(=O)c1cc2occc2n1Cc1ccccc1,9,/,/,/,/,/
OC(CNCCc1ccc(Cl)cc1)COc1ccc2ccccc2c1 (configuration not stated),-2,i,-102%,1%,?,-1%
O=C(NC(c1ccccc1)c1ccc2ccccc2n1)C1CCN(Cc2ccc(Oc3ccccc3)cc2)CC1 (configuration not stated),-4,?,-16%,/,?,-26%
CCN(CC)CCC(=O)N1C/C(=C/c2ccccc2)C(=O)/C(=C\c2ccccc2)C1,-2,13µM*,-104%,2%,2.8µM*,24µM*
CC1CCN(C2CCN(C(=O)c3ccccc3F)CC2)CC1,-10,i,11µM*,12%,-9%,-2%
c1ccc(-c2ccccc2OCCOCCN2CCOCC2)cc1,-45*,i,5%,6%,2%,-5%
O=C(CCCN1CCOCC1)c1ccc2c(c1)OCCO2,-2,?,-5%,-1%,-1%,-13%
COc1cc(CNCCN2CCOCC2)ccc1OCc1ccc(Cl)cc1Cl,-1,/,-101%,3%,20µM*,?
